Source: PubChem
G9a block = blocks human histone lysine methyltransferase G9a; hit rate 8.8% among 350,000; AID 504332; G9a H3K9 monomethylation, AlphaScreen, 2 h; Q96KQ7; Potency, µM (titrated, usually from 102 µM), hits mostly inhibitors; further: nearly all actives have a fitted effect of over 75% in size
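Signal arises when biotinylated H3K9 peptide, once monomethylated, bridges streptavidin donor and antibody-captured acceptor beads. Enzyme at 20 nM was preincubated 15 min with test compounds; peptide 500 nM and SAM 20 uM then reacted for 2 h.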
BAZ2B block = blocks human BAZ2B; Potency, µM (series often up to 114 µM), usual class: inhibitors; Q9UIF8; AlphaScreen BAZ2B-H3K14Ac peptide displacement; hit rate 4.4% among 360,000; further: nearly all actives have a fitted effect of over 60% in size
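Protein-peptide AlphaScreen: BAZ2B 50 nM, b-H3K14Ac 50 nM, 1x PBS pH 7.4 + 0.01% Tween-20. Preincubation 30 min RT; cpd 30 min RT (top 110 uM); beads 20 min RT, light-protected.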
PLK1 PBD block = PLK1 (human) polo-box domain binding inhibition; P53350; Plk1 PBD binding of FITC phosphopeptide, fluorescence polarization; Potency, µM, usual class: inhibitors; hit rate 2.8% among 360,000; AID 720504; further: series mostly up to about 57 µM; nearly all actives have a fitted effect of over 65% in size
PI5P4Ka inh = PI5P4K alpha (human) kinase inhibition | P48426 | AID 652105 | PI5P4Kalpha enzyme, ADP-Glo luminescence, 60 min; stronger effect = lower value | hit rate 1.2% among 330,000 | max response, %; active means max response of -50% or lower; inconclusive means between -30% and -50%; inactive means -30% or higher; further: value at the top dose of about 77 µM
Target sequence (P48426 whole entry, looked up): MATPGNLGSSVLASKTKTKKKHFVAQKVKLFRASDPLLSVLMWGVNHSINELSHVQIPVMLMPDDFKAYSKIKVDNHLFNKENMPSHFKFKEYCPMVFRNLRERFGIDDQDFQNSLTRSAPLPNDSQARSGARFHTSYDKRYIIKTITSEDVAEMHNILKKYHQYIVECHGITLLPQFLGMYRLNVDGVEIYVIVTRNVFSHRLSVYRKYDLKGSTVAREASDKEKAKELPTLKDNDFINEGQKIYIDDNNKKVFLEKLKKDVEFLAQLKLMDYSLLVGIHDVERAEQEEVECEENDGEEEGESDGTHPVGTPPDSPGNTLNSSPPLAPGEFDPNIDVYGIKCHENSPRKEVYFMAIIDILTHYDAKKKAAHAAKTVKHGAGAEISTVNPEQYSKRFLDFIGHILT
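Controls without substrate or without enzyme flank wells where PI5P4Kalpha converts substrate using 5 microM ATP (final). Incubation lasts 60 minutes at room temperature; ADP formed is read by ADP-Glo luminescence.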
JMJD2A Tudor inh = inhibitors of human JMJD2A Tudor domain; O75164; Potency, µM (doses to about 114 µM), most hits filed as inhibitors; AID 504339; hit rate 4.4% among 390,000; AlphaScreen JMJD2A-Tudor / H3K4me3 peptide binding; further: nearly all actives have a fitted effect of over 50% in size
HP1b binding inh = HP1-beta chromodomain-methylated histone interaction inhibition | hit rate 0.56% among 390,000 | Potency, µM (top dose mostly 114 µM), hits mostly inhibitors | AID 540317 | AlphaScreen HP1-beta / biotin-H3K9me3 peptide binding; further: nearly all actives have a fitted effect of over 70% in size
Target sequence (P83916 whole entry, looked up): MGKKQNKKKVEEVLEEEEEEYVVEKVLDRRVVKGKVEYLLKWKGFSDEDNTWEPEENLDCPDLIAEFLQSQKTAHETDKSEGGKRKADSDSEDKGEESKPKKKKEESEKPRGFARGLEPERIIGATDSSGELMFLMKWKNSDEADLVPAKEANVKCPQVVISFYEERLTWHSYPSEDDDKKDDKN
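Compound inhibition of the preformed complex between 50 nM HP1-beta and 50 nM biotinylated H3K9me3 peptide was read by AlphaScreen. Buffer was PBS pH 7.4 with 0.01% Tween-20. Incubations ran 30 min at room temperature, with 10 ug/mL donor/acceptor beads.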
Numbers stand for hits; . = inactive; ? = inconclusive; / = no result given; ! = a repeat was not active; [ ] = remark or other dose. Compounds with a hit are over-represented: about 12% of the library has one in this group of screens. Unless noted, the call rests on the fitted dose curve; in most records, active means well fitted curve in the direction sought with a large enough effect; inconclusive means small, poorly fitted or top-dose-only effect, or another doubt; inactive means no such curve, though single readings can be large; an effect the other way counts as inactive or inconclusive.

SMILES | G9a block | BAZ2B block | PLK1 PBD block | PI5P4Ka inh | JMJD2A Tudor inh | HP1b binding inh
Cc1cc(C)n2cc(CSCC(=O)O)nc2n1 | 44.7µM | ? | . | . | . | .
COc1cc(NC(=O)COC(=O)CNC(=O)C2CCCCC2)cc(OC)c1 | .[12.7 µM] | . | . | . | . | .
CCN1CCN(c2ccc(S(=O)(=O)N3CCCCC3)cc2NC(=O)COc2ccc(F)cc2Cl)CC1 | ? | ? | . | . | ? | .
CCc1nnc(NC(=O)CN2CCN(c3cccc(OC)c3)CC2)s1 | 14µM | . | . | . | . | .
C=CC(=O)Nc1cccc(Oc2ccnc3[nH]ccc23)c1 | / | / | . | -72 | 79µM | ?
CC(=O)c1cccc(Nc2nc(-c3cccc(C)c3)nc3ccccc23)c1 | 7.1µM | . | / | / | . | .
CN1CCCN(C(c2ccccc2)c2ccc(Cl)cc2)CC1 (stereo not drawn) | ? | ? | . | . | 79.4µM | .
CCCCNC(=S)N1CCn2cccc2C1c1ccccc1 (stereo not drawn) | 56µM | / | . | . | . | .
Cc1cccc(NCc2ccc([N+](=O)[O-])s2)c1 | 45µM | ? | . | . | ? | .
O=C(Nc1ccccc1)c1ccc2snnc2c1 | . | . | 27µM | . | ? | .
CC1(C(=O)NS(=O)(=O)c2cccc(OC(F)F)c2)CCN1C(=O)CC(c1ccccc1)c1ccccc1 (stereo not drawn) | / | / | . | . | / | /
Cc1ccc(NC(=O)COC(=O)COc2ccc(Cl)cc2C)c([N+](=O)[O-])c1 | 28µM | ? | . | . | ? | .
CN(Cc1ccco1)c1ncnc2ccc(-c3ccc4c(c3)OCCO4)cc12 | .[12.7 µM] | . | / | / | / | /
COc1ccc(OC)c(CN2CCC(C(=O)N(C)CCc3ccc(OC)c(OC)c3)CC2)c1 | / | . | . | . | 22.4µM | .
COc1cccc(-n2c(SCC(=O)Nc3nnc(C)s3)nc3c([nH]c4ccccc43)c2=O)c1 | . | . | / | / | 50.1µM | .
Cc1nc2ccccc2c(=O)n1/N=C/c1ccccc1F | . | . | . | . | . | .
CCc1ccc(S(=O)(=O)Nc2ccc(O)c3ccccc23)cc1 | .[2.33 µM] | ? | ? | ? | ? | ?
C/C(=N/NS(=O)(=O)c1ccc(C)c(C)c1)c1ccncc1 | .[0.501 µM] | . | . | . | . | .
CCC(C)Sc1nnc(Cc2cc(=O)[nH]c(=O)[nH]2)n1-c1ccc(F)cc1 (stereo not drawn) | 40µM | . | . | . | . | .
N=C1/C(=C\c2ccc(Br)o2)C(=O)N=C2SC(CC(=O)N3CCCCC3)=NN12 | 45µM | ? | . | -66 | . | .
CCc1ccc(-n2c(=O)c3c4c(sc3n(Cc3cc(=O)n5c(C)cccc5n3)c2=O)CCC4)cc1 | . | . | / | / | . | .
C=CCn1c(SCc2csc(-c3ccc(Cl)cc3)n2)nnc1-c1ccccc1OC | 70.8µM | . | . | . | . | .
COc1ccc(CC(=O)OCc2csc(CC(=O)Nc3ccc(C)cc3)n2)cc1 | / | / | . | . | . | .
CCCCOC(=O)n1c(=O)oc2cc(S(=O)(=O)N3CCCCC3)ccc21 | .[12.7 µM] | . | . | / | . | .
c1ccc2[nH]c(SCc3cn4cccnc4n3)nc2c1 | 14µM | . | . | . | . | .
SMILES | G9a block | BAZ2B block | PLK1 PBD block | PI5P4Ka inh | JMJD2A Tudor inh | HP1b binding inh
S=C1NC2(CCS1)Oc1ccccc1C1CC(c3ccccc3)=NN12 (stereo not drawn) | 50.1µM | ? | / | / | / | /
CSc1cccc2sc(NC(=O)C3=COCCO3)nc12 | . | . | . | . | . | .
CN(Cc1cccnc1)C(=O)CC1C(=O)NCCN1Cc1ccc(-c2ccccc2)cc1 (stereo not drawn) | 50µM | / | . | . | . | .
CCCC(=O)OC1=CN(Cc2ccccc2)S(=O)(=O)c2ccccc21 | . | . | / | / | . | .
O=C(c1ccc2c(c1)OCO2)N1CCc2ccccc2C1 | . | . | . | / | . | .
CCCCCCCCCCCCCCCCOCC(CO)OC(C)=O (stereo not drawn) | . | / | / | / | / | /
Cn1cccc1C(=O)C(=O)Nc1ccc(Cl)cc1 | .[0.501 µM] | . | . | . | .[11.4 µM] | .
COc1ccc(S(=O)(=O)N2CCC(C(=O)NCCC(=O)NC3CC3)CC2)cc1 | / | . | . | . | . | .
COc1ccc(C(=O)/C=C/c2cccc(OCc3ccccc3)c2)cc1CSCC(=O)O | / | 45µM | 21µM | . | 50µM | .
CCc1ccc(-c2cc(C)no2)cc1S(=O)(=O)NCc1ccc(OC)cc1 | . | . | / | / | . | .
Cc1ccc(S(=O)(=O)/N=C2\C=C(Nc3ccc(O)cc3)C(=O)c3ccccc32)cc1 | / | / | . | . | 5.6µM | 13µM
Nc1ccn([C@@H]2O[C@H](CNCc3cnc(N4CCOCC4)nc3)[C@@H](O)[C@H]2O)c(=O)n1 | / | / | . | . | / | /
CC1=C(C(N)=O)C(c2ccc(C)cc2)n2nc(SCc3ccccc3)nc2N1 (stereo not drawn) | . | . | / | / | . | .
CCN(CC)C(=O)CSc1nc2c(sc(=S)n2-c2ccccc2)c(=O)n1-c1ccc(OC)cc1OC | 2µM | . | 3µM | ? | ? | ?
C#CCOCCOCCOCCNc1nc(N2CCN(C(=O)[C@H](CCC(=O)O)n3cc(C(N)CO)nn3)CC2)nc(N2CCN(C(=O)[C@H](Cc3ccc(O)cc3)n3cc(C(N)CC(C)C)nn3)CC2)n1 (stereo partly drawn) | ? | 31.6µM | / | / | / | /
COc1ccccc1NC(=S)NNC(=O)c1cc(C)nn1C | ? | . | . | . | . | .
S=C(NCCc1ccc(Cl)cc1)NCc1ccco1 | 50.1µM | . | . | . | . | .
COc1ccccc1/C=C/C=N/n1c(-c2ccncc2)n[nH]c1=S | 1.26µM | ? | . | . | 10µM | .
COc1cc(Cl)c(C)cc1NC(=O)CSc1ncc(S(=O)(=O)c2ccc(C(C)(C)C)cc2)c(=O)[nH]1 | . | 25µM | / | / | 89µM | .
N#Cc1nc(-c2ccco2)oc1N1CCOCC1 | . | . | . | / | . | .
NC(=O)N(N)c1nc(N2CCCC2)nc(N2CCCC2)n1 | .[12.7 µM] | . | . | . | . | .
COc1ccc2nc(N(Cc3ccccc3)C(=O)CCNC(C)=O)sc2c1 | 31.6µM | . | . | . | . | .
COC(=O)c1ccc(/C=C(\C#N)c2ccccn2)cc1 | . | . | . | . | . | .
O=C(C[C@@H]1CC[C@H](NC(=O)Nc2ccc(F)cc2)[C@@H](CO)O1)NCc1cccc(F)c1 | / | / | . | . | / | /
O=C(CN1C(=O)COc2ccc(S(=O)(=O)N3CCCC3)cc21)N1CCN(c2ccc(Cl)cc2)CC1 | . | . | / | / | . | .
SMILES | G9a block | BAZ2B block | PLK1 PBD block | PI5P4Ka inh | JMJD2A Tudor inh | HP1b binding inh
N#Cc1ccc(C(C(=O)NC2CCCCC2)n2c(=O)c(-c3cc4ccccc4[nH]3)nc3ccccc32)cc1 (stereo not drawn) | / | / | . | . | / | /
CCc1ccccc1NC(=O)CSc1nc2c(c(=O)[nH]1)CN(Cc1ccccc1OC)CC2 | ? | . | / | / | . | .
CCOC(=O)c1n[nH]c2ccccc12 | . | . | . | . | . | .
Cc1sc(-n2cccc2)c(C(=O)O)c1C | . | 50.1µM | . | / | . | .
CCCCN(C(=O)C(C)Oc1ccc(Cl)cc1)c1c(N)n(CCCC)c(=O)[nH]c1=O (stereo not drawn) | 50µM | . | . | . | . | .
Cc1csc(=Nc2cccnc2)n1CC1CCCCC1 | ? | 45µM | . | . | . | .
Cc1ccnc(N2C(=O)c3ccccc3C2O)c1 (stereo not drawn) | . | . | . | -58 | . | .
